The full ranking holds about 1,100 compounds; the median of “Renilla luciferase signal (cell health) relative to plate median” is about 0.97, and the highest 2% start at about 1.6. Shown is part of a subset that was picked to be rich in the highest values.
Tested on: HEK293T (UBE3A T485A transfected, BAR Wnt reporter)
Assay: Renilla luciferase signal (cell health) relative to plate median (fold (linear ratio)); higher = higher Renilla signal
Details: 24 h
Summary of the method: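 Each value averages four biological replicates in HEK293T cells grown at 4500 cells/well in DMEM with 10% FBS at 37°C and 5% CO2. The cells were transfected with a BAR firefly luciferase Wnt reporter, TK-Renilla and an expression plasmid, then four hours later robotically treated with the chemicals at 0.01–100 uM for 24 h. Dual-Glo luciferase signals were median-centred per plate, with the firefly/Renilla ratio reported as Wnt activity and raw Renilla as cell health.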

Compound | Renilla luciferase signal (concentration: 0.01 uM) | Renilla luciferase signal (concentration: 0.1 uM) | Renilla luciferase signal (concentration: 1 uM) | Renilla luciferase signal (concentration: 10 uM) | Renilla luciferase signal (concentration: 100 uM)
CNC(=O)Oc1ccccc1OC(C)C [Propoxur] | 0.908 | 0.899 | 0.869 | 0.843 | 1.18
CC(Oc1cccc(Cl)c1)C(=O)O (stereo not given) [Cloprop] | 0.924 | 0.701 | 0.814 | 1.01 | 2.51
Oc1cccc2cccnc12 [8-Hydroxyquinoline] |  | 0.779 | 0.797 | 0.764 | 0.0228
CC(Oc1ccc(Cl)cc1Cl)C(=O)O (stereo not given) [Dichlorprop] | 0.843 | 0.959 | 0.959 | 1.04 | 1.6
CCc1cnc(C2=NC(C)(C(C)C)C(=O)N2)c(C(=O)O)c1 (stereo not drawn) [Imazethapyr] | 1.11 | 0.962 | 0.96 | 0.991 | 1.58
CC(C)(C)C(O)C(Oc1ccc(Cl)cc1)n1cncn1 (stereo not given) [Triadimenol] | 1.01 | 0.885 | 0.844 | 0.906 | 0.699
O=C(O)C(Cl)(Cl)Cl [Trichloroacetic acid] |  | 0.932 | 1.09 | 1.11 | 1.35
CCC(C)(NC(=O)c1cc(Cl)c(C)c(Cl)c1)C(=O)CCl (stereo not given) [Zoxamide] | 1.25 | 1.05 | 0.961 | 0.117 | 0.0244
CN(C)C(=S)[S-].[Na+] [Sodium dimethyldithiocarbamate] |  | 0.974 | 1.07 | 0.874 | 1.06
CCN(CC)c1ccccc1 [N,N-Diethylaniline] |  | 1.07 | 1.06 | 1.09 | 1.47
CCCN(CC)CC1COC2(CCC(C(C)(C)C)CC2)O1 (stereo not given) [Spiroxamine] | 0.835 | 1.34 | 1.13 | 1.06 | 0.0856
Fc1ccc(Oc2ccnc3cc(Cl)cc(Cl)c23)cc1 [Quinoxyfen] | 0.918 | 0.865 | 0.93 | 1.03 | 0.994
CCOC(=O)C(O)(c1ccc(Cl)cc1)c1ccc(Cl)cc1 [Chlorobenzilate] |  | 0.927 | 0.837 | 0.929 | 1.26
CNC(=O)N(C)c1nnc(C(C)(C)C)s1 [Tebuthiuron] | 1.19 | 0.795 | 1.02 | 0.738 | 1.26
CCSC(=O)N1CCCCCC1 [Molinate] | 0.998 | 0.899 | 0.905 | 1.04 | 1.8
COc1cccc(C(=O)NN(C(=O)c2cc(C)cc(C)c2)C(C)(C)C)c1C [Methoxyfenozide] | 1.37 | 1.1 | 1.05 | 1.04 | 0.685
OCCOc1ccccc1 [2-Phenoxyethanol] | 0.629 | 0.856 | 0.906 | 0.983 | 1.74
N=C(Nc1ccccc1)Nc1ccccc1 [1,3-Diphenylguanidine] |  | 1.03 | 0.989 | 0.895 | 0.887
c1cc2ccc3cccc4ccc(c1)c2c34 [Pyrene] |  | 0.967 | 0.928 | 1.05 | 0.889
[N-]=[N+]=[N-].[Na+] [Sodium Azide] | 1.38 |  | 1.01 | 1.05 | 
CCNc1nc(NC(C)C)nc(SC)n1 [Ametryn] | 0.34 | 0.318 | 0.3 | 0.543 | 1.78
Nc1cnn(-c2ccccc2)c(=O)c1Cl [Chloridazon] | 0.928 | 0.982 | 0.916 | 1.1 | 1.34

Compound | Renilla luciferase signal (concentration: 0.01 uM) | Renilla luciferase signal (concentration: 0.1 uM) | Renilla luciferase signal (concentration: 1 uM) | Renilla luciferase signal (concentration: 10 uM) | Renilla luciferase signal (concentration: 100 uM)
CCCCCCCCc1ccc(O)cc1 [4-Octylphenol] |  | 1.09 | 1.1 | 1.3 | 0.803
COc1nc(NC(C)C)nc(NC(C)C)n1 [Prometon] | 0.865 | 0.628 | 0.707 | 1.02 | 1.41
Oc1cc(Cl)ccc1Oc1ccc(Cl)cc1Cl [Triclosan] | 0.941 | 0.922 | 0.956 | 0.911 | 0.083
[Na+].[O-][Cl+][O-] [Sodium chlorite] |  | 1.07 | 0.996 | 1.06 | 1.34
CNC(=O)ON=CC(C)(C)SC [Aldicarb] | 1.1 | 0.924 | 0.97 | 0.918 | 1.72
CS(=O)(=O)NC(=O)c1cc(Oc2ccc(C(F)(F)F)cc2Cl)ccc1[N+](=O)[O-] [Fomesafen] |  | 0.998 | 1.11 | 1.03 | 1.19
O=S1OCC2C(CO1)C1(Cl)C(Cl)=C(Cl)C2(Cl)C1(Cl)Cl (stereo not given) [Endosulfan] | 1.05 | 1.05 | 1.02 | 1.13 | 1.06
O=P(Oc1ccccc1)(Oc1ccccc1)Oc1ccccc1 [Triphenyl phosphate] |  | 0.815 | 0.778 | 0.825 | 1.02
Cc1cc(Cc2ccc(N)c(C)c2)ccc1N [4,4'-Methylenebis(2-methylaniline)] |  | 1.07 | 1.1 | 0.902 | 0.647
O=[N+]([O-])c1ccc(O)c([N+](=O)[O-])c1 [2,4-Dinitrophenol] |  | 1.15 | 1.11 | 0.966 | 0.305
ClC(Cl)=C(c1ccc(Cl)cc1)c1ccc(Cl)cc1 |  | 0.978 | 1.09 | 1.13 | 1.33
O=C1C2(Cl)C3(Cl)C4(Cl)C(Cl)(Cl)C5(Cl)C3(Cl)C1(Cl)C5(Cl)C24Cl (stereo not given) [Kepone] |  | 1.03 | 0.982 | 1 | 1.33
CN(C)C(=O)Nc1ccc(Cl)cc1 [Monuron] |  | 1.07 | 1.08 | 1.08 | 0.972
COc1cc(Cl)c(OC)cc1Cl [Chloroneb] | 0.913 | 0.991 | 1.07 | 1.06 | 1.91
C[N+]1(C)CCCCC1.[Cl-] [Mepiquat chloride] | 1.1 | 1.08 | 1.06 | 1.02 | 1.31
[N-]=[N+]=[N-].[Na+] [Sodium azide] |  | 1.11 |  |  | 1.29
Cc1cc(O)ccc1Cl [4-Chloro-3-methylphenol] |  | 0.999 | 1.09 | 0.977 | 1.06
CC1=C(C(=O)Nc2ccccc2)SCCO1 [Carboxin] | 0.996 | 1.11 | 1.07 | 0.949 | 2.12
CCOP(=O)(OCC)Oc1cc(C)nc(C(C)C)n1 [Diazoxon] | 1.03 | 0.822 | 0.982 | 0.982 | 1.37
CCOP(=O)(OCC)Oc1nc(Cl)c(Cl)cc1Cl [Chlorpyrifos oxon] | 0.952 | 1.24 | 1.07 | 0.919 | 0.0737
O=S(=O)(O)C(F)(F)C(F)(F)C(F)(F)C(F)(F)C(F)(F)C(F)(F)C(F)(F)C(F)(F)F | 0.967 | 0.956 | 0.993 | 0.948 | 0.944
CCOC(=O)c1ccccc1C(=O)OCC [Diethyl phthalate] |  | 0.834 | 0.893 | 0.976 | 1.05

Compound | Renilla luciferase signal (concentration: 0.01 uM) | Renilla luciferase signal (concentration: 0.1 uM) | Renilla luciferase signal (concentration: 1 uM) | Renilla luciferase signal (concentration: 10 uM) | Renilla luciferase signal (concentration: 100 uM)
CCCCOCN(C(=O)CCl)c1c(CC)cccc1CC [Butachlor] | 0.877 | 0.813 | 0.902 | 0.865 | 0.895
CCOC1Oc2ccc(OS(C)(=O)=O)cc2C1(C)C (stereo not drawn) [Ethofumesate] | 0.946 | 1.07 | 0.964 | 0.843 | 1.01
O=C1c2ccccc2C(=O)N1SC(Cl)(Cl)Cl [Folpet] | 1.08 | 1.03 | 1.08 | 1.17 | 0.0353
CCCSP(=O)(OCC)Oc1ccc(Br)cc1Cl (stereo not given) [Profenofos] | 0.9 | 0.888 | 0.969 | 1 | 0.894
C=CC1(C)OC(=O)N(c2cc(Cl)cc(Cl)c2)C1=O (stereo not given) [Vinclozolin] | 1.03 | 0.904 | 1.09 | 1.28 | 2.37
CSC(=O)c1c(C(F)F)nc(C(F)(F)F)c(C(=O)SC)c1CC(C)C [Dithiopyr] | 0.664 | 0.813 | 0.927 | 0.835 | 1.14
Cc1ccc([N+](=O)[O-])cc1N [2-Methyl-5-nitroaniline] |  | 1.11 | 1.21 | 1.15 | 0.978
CCCCC(CC)COC(=O)c1ccc(C(=O)OCC(CC)CCCC)c(C(=O)OCC(CC)CCCC)c1 (stereo not given) [Tris(2-ethylhexyl) trimellitate] |  | 0.879 | 0.991 | 0.972 | 1.2
CCC(C)Nc1c([N+](=O)[O-])cc(C(C)(C)C)cc1[N+](=O)[O-] (stereo not given) [Butralin] | 0.921 | 1.06 | 0.989 | 1.04 | 1.94
Clc1cc(Cl)c(Cl)cc1Cl [1,2,4,5-Tetrachlorobenzene] |  | 0.579 | 0.572 | 0.454 | 0.504
COC(=O)NC(=S)Nc1ccccc1NC(=S)NC(=O)OC [Thiophanate-methyl] | 1.37 | 0.913 | 1 | 1.01 | 0.274
CS(=O)(=O)c1ccc(C(=O)C2C(=O)CCCC2=O)c([N+](=O)[O-])c1 [Mesotrione] | 0.834 | 0.808 | 0.956 | 1.03 | 1.39
OC(c1ccc(Cl)cc1)(c1cncnc1)c1ccccc1Cl (stereo not given) [Fenarimol] | 1.21 | 0.875 | 0.953 | 0.942 | 0.199
O=C(Nc1ccccc1)c1ccccc1I [Benodanil] |  | 0.942 | 0.924 | 0.913 | 0.739
CC(C)Oc1cccc(NC(=O)c2ccccc2C(F)(F)F)c1 [Flutolanil] | 0.958 | 0.913 | 0.934 | 0.913 | 1.07
CCOP(=S)(OCC)OC(Cl)C(Cl)(Cl)Cl (stereo not given) [Chlorethoxyfos] | 0.648 | 0.673 | 0.754 | 0.769 | 1.03
Clc1ccc(C(Cl)(Cl)Cl)cc1 [4-Chlorobenzotrichloride] |  | 0.548 | 0.799 | 0.652 | 0.663
O=[N+]([O-])c1ccc(Oc2ccc(Cl)cc2Cl)cc1 [Nitrofen] |  | 1.06 | 1.17 | 1.05 | 1.69
CN1COCN(Cc2cnc(Cl)s2)C1=N[N+](=O)[O-] [Thiamethoxam] | 1.14 | 1.09 | 1.1 | 0.959 | 2.15
CC(C)(c1ccccc1)c1ccc(O)c(C(C)(C)c2ccccc2)c1 [2,4-Bis(1-methyl-1-phenylethyl)phenol] |  | 0.856 | 0.888 | 1.05 | 1.14

Source: the supplement of paper PMC9254222
